Screens: PubChem, National Center for Advancing Translational Sciences (NCATS)
In the library only some 3.1% were active in any assay of this set; here they are far more common.
VDR inh = blocks the human vitamin D receptor; P11473; VDR-SRC2-3 peptide fluorescence polarization, 2 h; Potency, µM, for the others: max response, negative = inhibition, hits mostly inhibitors; 0.93% of 400,000 active; further: on the % scale 0 is the no-effect control and ±100 the full control effect
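Measured by FP: displacement of SRC2-3 coactivator peptide from VDR by library compounds, following a two-hour ambient incubation.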
ASM inhibitor = human S-ASM enzyme inhibition. AID 504937. 0.006% of 340,000 active. P17405. Potency, µM (top dose mostly 57.5 µM), for inactives: at the top dose activity change, negative = inhibition, hits mostly inhibitors. placental ASM, HMU-PC fluorogenic substrate, 60 min
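Human placenta-derived ASM enzyme was preincubated with compound for 10 minutes at room temperature, then given fluorogenic substrate HMU-PC0 (9 uM final) for 60 minutes at 37 °C; a pH 10 stop preceded fluorescence reading at Ex 386/Em 447 nm.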
TDP1 inh = blocks human tyrosyl-DNA phosphodiesterase 1. Q9NUW8. recombinant TDP1, AlphaScreen DNA substrate cleavage. Potency, µM (titrated, usually from 130 µM), without a hit: at the top dose activity change, negative = inhibition, usual class: inhibitors. 0.28% of 350,000 active; further: on the % scale 0 is the no-effect control and ±100 the full control effect; nearly all actives have a fitted effect of over 40% in size
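Recombinant human Tdp1 (E. coli-expressed, 1 nM final) preincubated with compounds 15 min at room temperature, then 5'-biotin/3'-phosphotyrosine-FITC DNA substrate (15 nM final) added for 5 min. AlphaScreen beads (10 ug/ml final) added 10 min; cleavage lowers signal.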
Tb PFK inh-1 = inhibitors of T. brucei phosphofructokinase | T. brucei PFK, ADP-Glo luminescence | Potency, µM (series often up to 57.5 µM), for inactives: at the highest dose activity, negative = inhibition, actives largely listed as inhibitors | 0.17% of 330,000 active | AID 485367;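 further: 0% = uninhibited 1x PFK enzyme wells and -100% = no-enzyme wells; nearly all actives have a fitted effect of over 60% in size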
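Luminescent ADP detection (ADP-Glo, two-step: ATP depletion then ADP-to-ATP conversion for luciferase) reported PFK activity after 45 min room-temperature reaction of 1.25 nM enzyme with 0.5 mM F6P and 0.1 mM ATP at pH 8.0.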
PLK1 PBD block = blocks phosphopeptide binding to human PLK1 polo-box domain | Potency, µM, for inactives: max response, negative = inhibition, hits mostly inhibitors | P53350 | Plk1 PBD binding of FITC phosphopeptide, fluorescence polarization | 2.8% of 360,000 active; further: series mostly up to about 57 µM; on the % scale 0 is the no-effect control and ±100 the full control effect; nearly all actives have a fitted effect of over 65% in size
Target sequence (P53350 whole entry, looked up, the tested form may be a part): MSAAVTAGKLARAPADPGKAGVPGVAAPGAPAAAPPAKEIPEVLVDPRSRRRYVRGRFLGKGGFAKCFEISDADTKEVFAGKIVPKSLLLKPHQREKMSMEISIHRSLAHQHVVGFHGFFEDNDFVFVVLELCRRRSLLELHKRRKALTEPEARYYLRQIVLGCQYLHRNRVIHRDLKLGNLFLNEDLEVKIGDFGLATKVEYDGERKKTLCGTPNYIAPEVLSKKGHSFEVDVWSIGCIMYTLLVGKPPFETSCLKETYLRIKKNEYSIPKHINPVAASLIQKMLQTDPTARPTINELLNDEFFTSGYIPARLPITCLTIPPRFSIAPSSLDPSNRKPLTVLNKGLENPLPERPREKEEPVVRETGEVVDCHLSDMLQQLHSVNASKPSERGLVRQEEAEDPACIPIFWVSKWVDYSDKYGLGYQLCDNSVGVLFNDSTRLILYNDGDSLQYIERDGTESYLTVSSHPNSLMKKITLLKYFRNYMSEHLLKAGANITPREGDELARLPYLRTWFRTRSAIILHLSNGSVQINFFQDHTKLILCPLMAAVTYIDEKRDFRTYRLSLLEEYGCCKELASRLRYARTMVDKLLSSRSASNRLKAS
Pin1 inh = blocks the human prolyl isomerase Pin1. Q13526. 0.009% of 390,000 active. Pin1 FP peptide displacement, HiFluor488, 10 min. Potency, µM (titrated, usually from 115 µM), for inactives: at the top dose activity, negative = inhibition, hits mostly inhibitors. AID 504891; active means well fitted inhibition curve with a large enough effect in the polarisation, with a control signal flat, not every such curve was filed as active; inconclusive means small, poorly fitted or top-dose-only effect, or effect the other way, or a change in a side signal; inactive means no such curve, though single readings can be large or run the other way; the % refers to the polarisation; further: on the % scale 0 is the no-effect control and ±100 the full control effect
Target sequence (Q13526 whole entry, looked up): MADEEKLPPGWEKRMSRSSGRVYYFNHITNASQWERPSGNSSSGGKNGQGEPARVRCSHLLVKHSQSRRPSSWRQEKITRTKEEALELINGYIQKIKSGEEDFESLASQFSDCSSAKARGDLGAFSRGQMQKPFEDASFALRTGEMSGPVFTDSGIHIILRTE
TbPFK ATP = inhibits T. brucei PFK measured by ATP depletion; Potency, µM (highest dose often 57.5 µM), without a hit: at the top dose inhibition; AID 504636; 47% of 1,100 active; shares compounds with Tb PFK inh-1; Tb PFK enzyme, ATP depletion, Kinase-Glo Plus luminescence; calls by dose curve; further: nearly all actives have a fitted effect of over 60% in size
Tb PFK inh-2 = T. brucei PFK enzyme inhibition, hit validation. shares compounds with Tb PFK inh-1. 41% of 1,100 active. purified T. brucei PFK, ADP-Glo luminescence, 45 min. Potency, µM (titrated, usually from 57.5 µM), for the others: at the top dose activity change, negative = inhibition, hits mostly inhibitors;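 further: plate controls were full PFK enzyme control for no effect and no enzyme control for full effect; nearly all actives have a fitted effect of over 60% in size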
Active calls of the source: *; ? = inconclusive; nt = no result given; [ ] = dose if it differs, or a comment. Unless noted, the call rests on the fitted dose curve; in most records, active means well fitted curve in the direction sought with a large enough effect; inconclusive means small, poorly fitted or top-dose-only effect, or another doubt; inactive means no such curve, though single readings can be large; an effect the other way counts as inactive or inconclusive. Potency means the concentration at half of the fitted maximal effect.

SMILES | VDR inh | ASM inhibitor | TDP1 inh | Tb PFK inh-1 | PLK1 PBD block | Pin1 inh | TbPFK ATP | Tb PFK inh-2
COc1ccc(C[C@H]2c3cc(OC)c(OC)cc3CCN2C)cc1OC | 0% | nt | 1%[56.1 µM] | nt | nt | nt | nt | nt
C=CC[C@]1(O)CCC2C3CCC4=CCCCC4C3CCC21C (some centres undefined) | -11% | nt | -4% | nt | nt | nt | nt | nt
O=S(=O)(O)c1cc(OS(=O)(=O)c2ccccc2)cc2ccccc12 | 1% | 5% | nt | 24µM* | -13% | 0% | ? | ?
COc1ccc2nc(NC(=O)c3ccccc3O)sc2c1 | 4% | 30% | nt | ? | -12% | 4% | -30% | ?
CN(C)c1ccc(/C=N\NC(=O)c2ccc(Cn3cc(Cl)cn3)cc2)cc1 | -12% | 22% | 3% | 12µM* | -8% | 22% | 2.7µM* | 3.4µM*
O=C(NN1C(=O)CSC1=S)C(=O)NN1C(=O)CSC1=S | 9% | 3% | nt | ? | -27% | nt | ? | -9%
CC(NCc1ccc(Cl)c(Cl)c1)C(O)c1ccccc1 (centres undefined) | -5% | 7% | 1% | ? | -6% | -6% | 12µM* | 24µM*
Nc1ncnc2c1ncn2[C@@H]1O[C@H](COP(=O)(O)OP(=O)(O)OP(=O)(O)O)[C@@H](O)[C@H]1O | -6% | ? | -2% | ? | -3% | ? | -29% | ?
O=C(COC(=O)Cc1ccc(Cl)cc1)NCc1ccco1 | -1% | -4% | 11µM* | ? | -23% | -11% | 8.5µM* | 6.7µM*
CC(C)OCCCNC(=S)Nc1ccc(S(N)(=O)=O)cc1 | ? | 4% | -6% | 27µM* | 6µM* | -2% | 6.7µM* | 13µM*
Cc1[nH]c2c(Cl)cccc2c1CCN | 10% | 5% | 1% | 19µM* | -25% | 0% | 11µM* | 11µM*
CC(NC(=O)C1CCN(C(=O)c2cccs2)CC1)c1ccc(S(N)(=O)=O)cc1 (centres undefined) | -22% | 7% | 4% | ? | -11% | -2% | -32% | ?
Cc1cc(/C=C2/C(=O)NC(=O)N(Cc3ccco3)C2=O)c(C)n1-c1ccccc1 | -5% | -20% | 3% | -25% | ? | ? | nt | nt
Brc1ccc(CN2C3=NCCCN3c3ccccc32)cc1 | -14% | 0% | 3% | ? | ? | -5% | 27µM* | ?
CC(C)[C@H](NC(=O)[C@H](CCC(=O)O)NC(=O)[C@H](Cc1ccccc1)NC(=O)[C@@H](C)NC(=O)[C@@H](N)Cc1ccc(O)cc1)C(=O)N[C@H](C(=O)NCC(N)=O)C(C)C | 7% | nt | 7% | nt | nt | nt | nt | nt
Nc1cc(=O)[nH]c(SCC(=O)Nc2ccc(F)c(Cl)c2)n1 | -3% | 0% | 1% | ? | -9% | 3% | ? | 30µM*
CCN[C@]1(c2cccs2)CCCCC1=O | 4% | nt | 14%[21 µM] | nt | nt | nt | nt | nt
CCSc1nnc(NC(=O)COc2ccc3ccccc3c2)s1 | 2% | 1% | -1% | ? | -3% | 11% | -33% | ?
CSCC[C@@H]1NC(=O)[C@@H](NC(=O)[C@H](CCCNC(=N)N)NC(=O)[C@H](CC(C)C)NC(=O)[C@H](CCSC)NC(=O)[C@H](CC(=O)O)NC(=O)[C@H](Cc2ccccc2)NC(=O)[C@@H](N)CC(=O)O)CSSC[C@@H](C(=O)N[C@@H](Cc2c[nH]c3ccccc23)C(=O)N[C@@H](CCC(N)=O)C(=O)N[C@H](C(=O)O)C(C)C)NC(=O)[C@@H]2CCCN2C(=O)[C@H](CCCNC(=N)N)NC(=O)[C@H](Cc2ccc(O)cc2)NC(=O)[C@H](C(C)C)NC(=O)[C@H](CCCNC(=N)N)NC(=O)CNC(=O)[C@H](CC(C)C)NC1=O | ? | nt | 13% | nt | nt | nt | nt | nt
CCCCCC(O)C1C(=O)OC(C)C(O)\C=C/C=C\C=C/C=C\C=C(\C)C(O)C(O)C(O)CC(O)CC(O)CC(O)CC(O)CC1O (centres undefined) | 2% | nt | nt | nt | nt | nt | nt | nt
Cc1ccc(-c2csc3n[nH]c(=S)n23)cc1 | -33% | 0% | -1% | ? | -29% | 0% | 0.3µM* | 0.43µM*
Cc1cc(C(=O)Nc2ccccc2)nn1C(C)(C)C | 18% | -1% | 10% | 2% | 1% | 1% | nt | nt
C[C@H](NC(N)=O)C(=O)Nc1ccc(N2CCOCC2)c(S(=O)(=O)Nc2ccc(Cl)cc2)c1 | ? | -3% | 3% | ? | 2.7µM* | -6% | 4.3µM* | 11µM*
O=[N+]([O-])c1ccc(F)c([N+](=O)[O-])c1 | -2% | nt | 0% | nt | nt | nt | nt | nt
Cc1noc(NS(=O)(=O)c2ccc(NC(=O)Cc3ccc([N+](=O)[O-])cc3)cc2)c1C | -28% | 2% | 5% | 6µM* | -18% | -3% | 3.4µM* | 12µM*
SMILES | VDR inh | ASM inhibitor | TDP1 inh | Tb PFK inh-1 | PLK1 PBD block | Pin1 inh | TbPFK ATP | Tb PFK inh-2
COc1cc(/C=N/Nc2ccc(S(N)(=O)=O)cc2)cc(OC)c1OC | -2% | 37% | 2% | 2% | -11% | 1% | nt | nt
CCC(C)=O | nt | nt | 17% | nt | nt | nt | nt | nt
Brc1cccc(OCCn2ccnc2)c1 | -12% | -1% | 6% | 21µM* | ? | -9% | 12µM* | 13µM*
COc1cc(C2/C(=C(/O)c3ccc(F)cc3)C(=O)C(=O)N2CCCC(=O)O)ccc1O (centres undefined) | -12% | 5% | -9% | ? | -6% | -7% | 12µM* | 21µM*
COc1ccc(NC(=O)CN2C(=O)S/C(=C/c3cccn3-c3ccc(C(=O)O)cc3)C2=O)cc1 | nt | nt | 20µM* | 9.5µM* | nt | nt | 19µM* | ?
CCN(CC)c1ccc(/C=C2\C(=O)NC(=S)N(c3ccc(OC)cc3OC)C2=O)o1 | 8% | -1% | nt | nt | 121% | ? | nt | nt
COC(=O)C1CCN(C(=O)c2cc(-c3ccco3)nc3ccccc23)CC1 | -12% | 212% | nt | 2.7µM* | 30µM* | nt | ? | -26%
Cc1ccc(C(=O)OCC(=O)c2ccc(CC(=O)N3CCOCC3)s2)c(C)c1 | -8% | -1% | 50µM* | ? | -21% | ? | ? | ?
COc1cccc(N2CC(C(=O)Nc3ccc(F)cc3)CC2=O)c1 (centres undefined) | 37% | 5% | 6% | 19µM* | -17% | -1% | 6% | -5%
CC1C(=O)OC2CCN3CC=C(COC(=O)[C@](C)(O)[C@]1(C)O)C23 (some centres undefined) | 10% | nt | -7%[56.1 µM] | nt | nt | nt | nt | nt
CC(C)[C@@H]1CN[C@H](C(=O)O)[C@@H]1CC(=O)O | -6% | nt | 12% | nt | nt | nt | nt | nt
C=CC(=O)OCC(CC)CCCC (centres undefined) | nt | nt | 3% | nt | nt | nt | nt | nt
COc1nc(C)nc(Cl)c1NC1=NCCN1 | 17% | 5% | 0% | 5% | -20% | 1% | nt | nt
CCc1nnc(NC(=O)C(=O)NCCOC(=O)c2ccccc2Cl)s1 | -1% | 3% | 4% | ? | -4% | 0% | -29% | ?
COc1ccc(CCNC(=O)c2cc3c(=O)n4cccc(C)c4nc3n(Cc3ccco3)c2=N)cc1OC | -14% | 239% | 6% | ? | -30% | ? | -2% | 1%
COC(=O)c1ccc(-c2noc(CN(C)CCC3CCCCO3)n2)cc1 (centres undefined) | 1% | -2% | 3% | ? | 1% | -2% | 4% | ?
c1ccc2c(c1)CCCC2 | nt | nt | 11% | nt | nt | nt | nt | nt
